# Test results as given in PubChem BioAssay.
# Molecular target: Alpha-bungarotoxin (Bungarus multicinctus) (UniProt P60615)
# Assay: alpha-bungarotoxin binders on microarray, profiling panel, artefact control for SMM control protein annotation, biochemical, small-molecule microarray, Alexa647 label, 635/667 nm fluorescence (AID 1117)
# Conditions: alpha-BTX-A647 binding fluorescence, higher = more signal
# Alpha-bungarotoxin (Bungarus multicinctus), sequence (P60615 whole entry, looked up): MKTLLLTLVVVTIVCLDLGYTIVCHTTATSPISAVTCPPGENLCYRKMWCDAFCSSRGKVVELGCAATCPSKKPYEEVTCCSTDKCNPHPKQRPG
row,SMILES,composite z-score
1,COC(=O)[C@H](C)NC(=O)CCC1CC(OC(=O)NCCc2ccc(F)cc2)CC2(CCCC(COC(=O)NCCc3ccc(Cl)cc3)O2)O1 (stereo partly specified),0.763
2,C=COC[C@H]1CN2[C@@H](CC[C@@H](C)[C@@H]2c2ccc(Br)cc2)C(=O)O1,0.166
3,CN1C(=O)C2C=CC(C(O)c3ccc(Br)cc3)N(N(c3ccccc3)c3ccccc3)C2C1=O (stereo unspecified),1.12
4,COC(=O)[C@H](C)NC(=O)[C@@H](C)CO,0.855
5,O=C1[C@H]2[C@H]3[C@H](O)[C@H](O)CC(=NOCc4ccccc4)[C@@H]3CC[C@H]2C(=O)N1Cc1ccccc1,0.159
6,CC(C)[C@@H](OCc1ccccc1)[C@H](C)C=NOC[C@@H](C)[C@H](OCc1ccccc1)C(C)C,0.312
7,CCOC(=O)[C@H](Cc1ccccc1)NC(=O)CCC1CC(OC(=O)NCc2ccc3c(c2)OCO3)CC2(CCCC(COC(=O)NCC3CCCCC3)O2)O1 (stereo partly specified),0.629
8,COC(=O)[C@@H]1CC[C@H](C)[C@@H](c2ccc(C)cc2)N1C(=O)c1ccc(C=NOC[C@@H](O)COCc2ccco2)cc1,-1.25
9,Cc1cc2c(nc1C)CCCN2CC(O)CN1CCN(C)CC1 (stereo unspecified),0.908
10,C=C(CCCC)C(=O)CC[C@@H](OC(C)=O)c1cccc(OCCO)c1,-0.0603
11,CCOC(=O)[C@H](Cc1ccccc1)NC(=O)CCC1CC(OC(=O)NCc2ccc3c(c2)OCO3)CC2(CCCC(COC(=O)NCC(c3ccccc3)c3ccccc3)O2)O1 (stereo partly specified),0.363
12,C#CCCCON=C1C[C@@H](O)[C@@H](O)[C@@H]2[C@@H]3C(=O)N(c4cccc(Oc5ccccc5)c4)C(=O)[C@@H]3CC[C@@H]12,0.724
13,CC(C)CON=C1C[C@@H](O)[C@@H](O)[C@@H]2[C@@H]3C(=O)N(C[C@@H]4CCCO4)C(=O)[C@@H]3CC[C@H]12,0.0141
14,CCN1C(=O)[C@H]2[C@H]3[C@H](O)[C@H](O)CC(=NO[C@@H]4O[C@H](CO)[C@@H](O)[C@H](O)[C@H]4O)[C@@H]3CC[C@H]2C1=O,-0.479
15,COc1ccc(-c2ccc3c(n2)CCCN3CC(O)CN2CCCc3nc(C)c(C)cc32)cc1 (stereo unspecified),2.05
16,CO[C@H]1O[C@H](CO)[C@@H](OC(=O)Nc2ccc3c(c2)OCO3)[C@H](OC(=O)Nc2ccccc2-c2ccccc2)[C@@H]1OC(=O)Nc1ccccc1-c1ccccc1,0.614
17,COC(=O)CC1OC1[C@H](C)[C@@H](OC)C(C)C (stereo partly specified),0.93
18,CO[C@@H]1COC(=O)CC=C[C@@H](C)[C@@H]2C=C[C@H](O)[C@@H](COC(=O)[C@H](C)NC(=O)CC=C[C@H]1C)O2,0.304

row,SMILES,composite z-score
1,N#Cc1ccc(NN2C(C(O)c3cc(C(F)(F)F)cc(C(F)(F)F)c3)C=CC3C(=O)N(c4ccccc4)C(=O)C32)cc1 (stereo unspecified),0.692
2,CCOC(=O)NN=C1C[C@@H](O)[C@@H](O)[C@@H]2[C@@H]3C(=O)N(C[C@@H]4CCCO4)C(=O)[C@@H]3CC[C@@H]12,-0.189
3,COCCOC(=O)N1C(=O)[C@@]2(c3cc(C#CC4(O)CCCCCC4)ccc31)[C@H](C(=O)N1CCN(c3ncccn3)CC1)[C@H]1C(=O)O[C@H](c3ccccc3)[C@H](c3ccccc3)N1[C@@H]2c1ccc(OCCO)cc1,1.33
4,C=CC[C@]1(C(=O)NCc2ccccc2)N=C(c2ccc(OCCCO)cc2)O[C@H]1c1ccccc1,2.46
5,COc1ccc(O[C@H]2C=C[C@@H](c3ccccc3)O[C@@H]2COC(=O)CCC(C)=NOC(C)CN2CCCCc3nc(C)c(C)cc32)cc1 (stereo partly specified),-0.47
6,CO[C@@H]1COC(=O)CC=C[C@@H](C)[C@@H]2C=C[C@@H](O)[C@@H](COC(=O)CC=C[C@H]1C)O2,-0.114
7,CCOC(=O)[C@H](Cc1ccccc1)NC(=O)CCC1CC(OC(=O)NCCc2ccc(F)cc2)CC2(CCCC(COC(=O)NCC(c3ccccc3)c3ccccc3)O2)O1 (stereo partly specified),0.0051
8,C[C@H]1CC[C@@H](C(=O)O)N[C@@H]1c1ccc(C#CCN(C)C)cc1,0.783
9,O=C1NC(=O)C2C1C=CC(C(O)Cc1ccccc1)N2Nc1ccccn1 (stereo unspecified),1.34
10,CCOC(=O)CCN1C(=O)[C@H]2[C@H]3[C@H](O)[C@H](O)CC(=NOC[C@@H](O)COCc4ccco4)[C@@H]3CC[C@H]2C1=O,0.557
11,CC(C)(C)N1C(=O)[C@H]2[C@H]3[C@H](O)[C@H](O)CC(=NOCc4ccccc4)[C@@H]3CC[C@H]2C1=O,1.19
12,COC(=O)[C@@]1(Cc2ccccc2)[C@H]2c3cc(C(=O)N4CCCC4)n(Cc4ccccn4)c3C[C@H]2CN1C(=O)c1ccccc1,0.914
13,C[C@@H](c1ccccc1)N1C(=O)[C@H]2[C@H]3[C@H](O)[C@H](O)CC(=NOC[C@@H](O)COCc4ccco4)[C@@H]3CC[C@H]2C1=O,0.556
14,COc1ccc(O[C@H]2C=C[C@@H](c3ccccc3)O[C@@H]2COC(=O)CCC(C)=NOCC[C@@H]2C=C[C@H](OC(C)=O)[C@@H](COC(C)=O)O2)cc1,-0.0704
15,O=C1[C@H]2[C@H]3[C@H](O)[C@H](O)CC(=NOC[C@@H](O)COCc4ccco4)[C@H]3CC[C@H]2C(=O)N1c1cccc(Oc2ccccc2)c1,-0.572
16,COC(=O)CC=C[C@@H](C)[C@@H](C=NO[C@@H](C)c1cc(-c2c(C)cc(C)cc2C)no1)OC,-1.11
17,COc1ccc(COC(=O)NN=C2C[C@@H](O)[C@@H](O)[C@@H]3[C@@H]4C(=O)N(Cc5ccc6c(c5)OCO6)C(=O)[C@@H]4CC[C@@H]23)cc1,0.452
18,C[C@@H]1CCC2C(=O)N(Cc3ccccc3)C[C@@H](O)CN2[C@H]1c1ccc(Br)cc1 (stereo partly specified),0.0711
